# Screening results deposited in PubChem by National Center for Advancing Translational Sciences (NCATS).
# L3MBTL1 block: inhibitors of human L3MBTL1 | AID 485360 | 230,000 tested, 0.66% active | AlphaScreen L3MBTL1–H3K9me1 peptide binding | Q9Y468 | Potency, µM (series often up to 57.1 µM), for the others: top-dose activity, negative = inhibition, most hits filed as inhibitors; also: potency is read from the fitted curve at half-maximal effect; % is scaled to controls: 0 for no effect and ±100 for the full control effect; nearly all actives have a fitted effect of over 60% in size
#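 AlphaScreen assay: L3MBTL1 (50 nM final) was preincubated 30 min at room temperature with biotinylated H3(1-15)K9me1 peptide (75 nM final), then 30 min with library compounds; streptavidin donor and nickel chelate acceptor beads (10 ug/mL final) added, 30 min dark.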
# HP1b chromo inh: blocks HP1-beta chromodomain binding to methylated histone tails; P83916; AlphaScreen HP1-beta / biotin-H3K9me3 peptide binding; 390,000 tested, 0.56% active; Potency, µM (top dose mostly 114 µM), inactives show top-dose activity change, negative = inhibition, actives largely listed as inhibitors; also: potency is read from the fitted curve at half-maximal effect; nearly all actives have a fitted effect of over 70% in size
# Target sequence (P83916 whole entry, looked up): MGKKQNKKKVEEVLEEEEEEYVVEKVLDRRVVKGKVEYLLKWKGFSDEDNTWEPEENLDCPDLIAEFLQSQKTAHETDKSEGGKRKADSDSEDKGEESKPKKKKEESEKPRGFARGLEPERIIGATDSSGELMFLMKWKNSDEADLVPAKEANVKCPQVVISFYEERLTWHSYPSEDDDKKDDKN
#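 AlphaScreen: HP1-beta (50 nM) preformed 30 min with biotin-H3(1-18)K9me3 peptide (50 nM) in PBS pH 7.4, 0.01% Tween-20. Compound added for 30 min at RT, then streptavidin donor/nickel chelate acceptor beads (10 ug/mL) for 30 min.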
# JMJD2A Tudor: blocks the human JMJD2A Tudor domain; O75164; AlphaScreen JMJD2A-Tudor / H3K4me3 peptide binding; Potency, µM (doses to about 114 µM), without a hit: top-dose activity change, negative = inhibition, actives largely listed as inhibitors; 390,000 tested, 4.4% active; AID 504339; also: potency is read from the fitted curve at half-maximal effect; % is scaled to controls: 0 for no effect and ±100 for the full control effect; nearly all actives have a fitted effect of over 50% in size
# BAZ2B inh: BAZ2B (human) inhibition; Q9UIF8; 360,000 tested, 4.4% active; Potency, µM (titrated, usually from 114 µM), for inactives: at the top dose activity change, negative = inhibition, actives largely listed as inhibitors; AlphaScreen BAZ2B-H3K14Ac peptide displacement; also: potency is read from the fitted curve at half-maximal effect; % is scaled to controls: 0 for no effect and ±100 for the full control effect; nearly all actives have a fitted effect of over 60% in size
#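 Multi-concentration screen (max 110 uM) measuring displacement of acetylated histone H3 peptide from BAZ2B by AlphaScreen, using 50 nM protein, 50 nM peptide and 10 ug/mL streptavidin donor plus Ni-chelate acceptor beads.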
# G9a inh: G9a (human) methyltransferase inhibition. Q96KQ7. G9a H3K9 monomethylation, AlphaScreen, 2 h. Potency, µM (doses to about 102 µM), inactives show top-dose activity, negative = inhibition, most hits filed as inhibitors. 350,000 tested, 8.8% active. AID 504332; also: potency is read from the fitted curve at half-maximal effect; % is scaled to controls: 0 for no effect and ±100 for the full control effect; nearly all actives have a fitted effect of over 75% in size
#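 Readings reflect AlphaScreen signal from monomethyl-H3K9 antibody detection. HMT at 20 nM; substrate b-H3K9 500 nM; cofactor SAM 20 uM; 2 h RT reaction; compounds tested as titrations in qHTS with 15 min preincubation.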
# PI5P4Ka inh: inhibitors of human PI5P4K alpha; P48426; PI5P4Kalpha enzyme, ADP-Glo luminescence, 60 min; hits give low values; max response, %; 330,000 tested, 1.2% active; AID 652105; active = max response of -50% or lower; inconclusive = between -30% and -50%; inactive = -30% or higher; also: value at the top dose of about 77 µM; % is scaled to controls: 0 for no effect and ±100 for the full control effect
# Target sequence (P48426 whole entry, looked up): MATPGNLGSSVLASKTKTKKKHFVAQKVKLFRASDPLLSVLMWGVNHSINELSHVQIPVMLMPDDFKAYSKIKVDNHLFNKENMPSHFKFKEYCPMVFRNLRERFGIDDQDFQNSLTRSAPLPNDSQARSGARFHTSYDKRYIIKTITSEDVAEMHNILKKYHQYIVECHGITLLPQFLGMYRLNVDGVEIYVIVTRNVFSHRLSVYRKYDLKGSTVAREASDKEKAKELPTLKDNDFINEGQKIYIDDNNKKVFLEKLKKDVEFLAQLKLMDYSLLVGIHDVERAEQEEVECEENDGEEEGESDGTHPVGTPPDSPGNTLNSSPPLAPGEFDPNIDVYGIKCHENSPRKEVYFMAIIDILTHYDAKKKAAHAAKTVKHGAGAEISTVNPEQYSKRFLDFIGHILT
#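 ADP-Glo luminescence end-point after a 60 min room-temperature kinase reaction. PI5P4Kalpha and substrate in HEPES pH 7.4 buffer with EGTA, 0.1% CHAPS and 5% DMSO; ATP at 5 microM final.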
# * hit, by the source's call; ? = inconclusive; · = no result given; ! = not confirmed by another sample; [ ] = remark or other dose. An excerpt weighted towards active compounds, which were near 11% of everything screened. Unless noted, calls follow the shape of the dose curve; as a rule, active = well fitted inhibition curve with a large enough effect; inconclusive = small, poorly fitted or top-dose-only effect; inactive = no such curve, though single readings can be large or run the other way.
SMILES,L3MBTL1 block,HP1b chromo inh,JMJD2A Tudor,BAZ2B inh,G9a inh,PI5P4Ka inh
Cc1cc(C=O)c(C)n1-c1ccc(Cl)c(C(=O)O)c1,4µM*,40µM*,20µM*,25µM*,13µM*,-54*
COc1ccc(CN(C(=O)c2ccco2)C2CCS(=O)(=O)C2)cc1 (stereo unspecified),·,16%,-13%,-17%,16%,6
COc1cccc(NC(=O)C(Cc2ccccc2)NS(=O)(=O)c2ccc3c(c2)oc(=O)n3C)c1 (stereo unspecified),·,37%,-2%,-18%,7%[59 µM],·
CN(CC(=O)Nc1ccc(N2CCOCC2)cc1)C(=O)CSc1ccc(F)cc1,-1%,-6%,?,-8%,13µM*,0
O=C(NNc1nc(-c2ccccc2)cs1)c1ccc(F)cc1,-24%,18%,-19%,-29%,20µM*,-5
C=CCOc1cccc(C2C(C(=O)c3ccc(C)o3)=C(O)C(=O)N2CCN(C)C)c1 (stereo unspecified),4%,55%,?,-26%,45µM*,-1
CCc1ccc(C(=O)NC2=NC(c3cc(OC)ccc3OC)CC(=O)N2)cc1 (stereo unspecified),·,28%,3%,1%,-3%[59 µM],·
Cc1ccc(N=Nc2c(C)[nH]n(-c3ccccc3)c2=O)cc1Br,-5%,-2%,?,13µM*,3.5µM*,0
O=C(NC(=S)Nc1nc2c(s1)CCCC2)c1ccc(C(=O)c2ccccc2)cc1,-1%,-12%,-26%,-10%,-39%[59 µM],3
O=C(/C=C/c1cccnc1)/C=C/c1cccnc1,-4%,1%,-11%,-16%,28µM*,-4
CCOC(=O)CC(=O)CSc1nc2ccsc2c(=O)n1Cc1ccccc1,·,53%,1%,-6%,31%[59 µM],·
O=[N+]([O-])c1cc(C(F)(F)F)cc([N+](=O)[O-])c1NN=C1CCCCC1,?,20µM*,22µM*,11µM*,10µM*,-15
CN(C)C(=O)CSc1nc(SCC(=O)N(C)C)n(-c2ccccc2)n1,0%,29%,-12%,3%,3%[59 µM],·
Cn1cnnc1SCC(=O)NN1C(=O)NC(C)(c2ccccc2)C1=O (stereo unspecified),-1%,26%,-11%,-30%,22µM*,-1
COc1cccc(NC(=O)/C(C#N)=C/c2c(C)n(Cc3ccccc3)c3ccccc23)c1,·,20%,-25%,-15%,0%[59 µM],·
Cc1cc(C)nc(NS(=O)(=O)c2ccc(NC(=O)COc3ccccc3F)cc2)n1,2%,23%,-13%,3%,17%[12.7 µM],1
Cn1c(N)c(C(=O)CSc2nn(-c3ccccc3)c(=S)s2)c(=O)n(C)c1=O,-1%,11%,-21%,0%,50µM*,2
Cc1ccc(COc2ccccc2C(=S)N2CCCC2)cc1,-9%,-12%,7%,-26%,13µM*,?
Fc1ccccc1OCCCCCN1CCCC1,-3%,1%,-31%,-3%,-5%[59 µM],-1
CCc1cccc(-n2nnc(S(=O)(=O)c3ccc(OC)cc3)c2C)c1,·,27%,-8%,-16%,8%[59 µM],·
Clc1ccc(-c2[nH]ncc2N=Nc2ccccc2)cc1,·,-9%,?,?,?,5
CCOc1ccc(NC(=S)N(CCc2c(C)[nH]c3ccc(C)cc23)Cc2ccco2)cc1,-15%,-4%,?,-6%,71µM*,3
COc1ccc(S(=O)(=O)Nc2ccc3c(c2)OCO3)cc1OC,-10%,7%,-23%,-5%,50µM*,-10
Cc1cc(N=Cc2c(O)n(-c3ccc(C)c(C)c3)c(=O)c3ccccc23)no1,8%,·,·,-16%,-7%[59 µM],·
COc1ccc(C(C)n2c(C)c3c(C)nnc(C)c3c2C)cc1 (stereo unspecified),-6%,-14%,?,89µM*!,?,·
SMILES,L3MBTL1 block,HP1b chromo inh,JMJD2A Tudor,BAZ2B inh,G9a inh,PI5P4Ka inh
N#CCC(=O)c1sccc1-n1cccc1,-17%,-3%,-19%[57.1 µM],79µM*,13µM*,-13
COc1ccc(-c2nnc3n2N=C(c2cc(OC)ccc2OC)CS3)c(OC)c1,·,·,-9%,·,·,·
Cc1ccc2c(c1)-c1c(cnc3cc(-c4ccc(F)cc4)nn13)CO2,·,42%,4%,1%,29%[59 µM],·
CCOc1ccc(-c2nc(SCC(=O)Nc3cc(F)ccc3F)n3[nH]c(=O)cc3n2)cc1,·,-6%,?,-36%,-6%[59 µM],·
CC(=O)c1cccc(NC(=O)C(C)n2c(=O)cc(-c3ccccc3)c3c(C)nn(C)c32)c1 (stereo unspecified),·,-19%,-25%,-16%,-2%[59 µM],·
O=C(CNC1CCCC1)Nc1cc(Cl)ccc1[N+](=O)[O-],-3%,40µM*,1µM*,56µM*,45µM*,-2
COc1ccc(C(CNC(=O)CSc2ccccc2C)N(C)C)cc1 (stereo unspecified),·,-4%,-23%,-8%,-5%,-4
CCOC(=O)N1CCN(C(=S)NC(=O)c2ccc(Br)cc2)CC1,-6%,13%,-21%,-18%,50µM*,-5
O=C(CSc1n[nH]c(-c2ccccc2Cl)n1)NCc1ccc(F)cc1,·,19%[57 µM],-11%,3%,5%[59 µM],·
Cc1cc(C)c2c(n1)SCCN2C(=O)Nc1ccc(C(=O)Nc2cc(Cl)ccc2C)cc1,·,40%,-2%,3%,?,·
O=Cc1ccc(O)c2ncccc12,4µM*,81%,2.8µM*,1.3µM*,?,-3
CCN1CCN(c2nc3ccccc3nc2C(C#N)C(=O)OCc2ccccc2)CC1 (stereo unspecified),-5%,-6%,?,-35%,40µM*,·
CCn1c(SCC(=O)Nc2cccc(C)c2)nc2c(c1=O)SC(C)C2 (stereo unspecified),-16%,22%,-35%,-25%,50µM*,3
CC(=O)Nc1sc(N/N=C\c2ccccc2F)nc1-c1cccs1,-1%,?,?,-4%,10µM*,0
Cc1cc(C)c2sc(N(Cc3cccnc3)C(=O)CCS(=O)(=O)c3ccccc3)nc2c1,·,19%,-14%,-9%,18%[59 µM],·
COc1ccc(Nc2ccc([N+](=O)[O-])cc2[N+](=O)[O-])cc1,?,?,50µM*,25µM*,13µM*,5
O=c1[nH]c2cc3c(cc2cc1CN(Cc1nnnn1CC1CCCO1)C1CCCC1)OCO3 (stereo unspecified),-7%,14%,-4%,-8%,13µM*,-2
Cc1ccc(-n2c3c(cc(C(=O)Nc4cccc(Cl)c4)c2=O)C(=O)CC(C)(C)C3)cc1,·,12%,-9%,-7%,-15%[59 µM],·
Cc1ccc(-n2c(=S)[nH]c3[nH]ncc3c2=O)cc1,·,42%,-30%,?,35µM*,-21
CCC(=O)Nc1ccc(C(=O)COC(=O)CCN2C(=O)C3CC=CCC3C2=O)cc1 (stereo unspecified),3%,-10%,-23%,13%,50µM*,-11
COc1ccc2c(c1)nc(SCC(=O)c1ccc(Br)s1)n2C,-9%,-11%,56µM*,?,40µM*,·
COc1ccccc1C(=O)NC1(C(F)(F)F)C(=O)Nc2c1c(=O)[nH]c(=O)n2-c1ccc(F)cc1 (stereo unspecified),·,35%,-13%,-20%,-31%[59 µM],·
Cc1cc(-c2n[nH]c(=S)n2/N=C/c2ccc(Br)s2)n[nH]1,-15%,-25%,13µM*,-37%,?,-18
CCN(CC)S(=O)(=O)c1ccc2c(c1)nc(CN(C)C(=O)c1cccc(Cl)c1)n2C,·,35%,-10%,-19%,31%[59 µM],·
